# Compounds without any hit were thinned out: in the full panel of roughly 83,000, 20% have a hit.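 48-hour exposure, single concentration, 96-well plates; percent growth endpoint where 0 means no net growth. Active: below 10.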 The source made the active and inactive calls.
# Test system: HT29 colon
# Experiment: NCI-60 one-dose screen, 48 h (100 = growth as untreated, 0 = no growth, -100 = all killed)
# Details: 10 µM unless noted
# Procedure: Growth inhibition of the HT29 human tumor cell line is measured as a screen for anti-cancer activity. Cells are grown in 96 well plates and exposed to the test compound for 48 hours. Compounds are tested at a single concentration, which is 10^-5 M for most compounds. The reported endpoint is percent growth (GI% or GIPRCNT), where numbers from 0 - 100% represent growth inhibition, and numbers from -100% - 0 represent cell death. For example, a value of 40 represents 60% growth inhibition. A value of 0 means no net growth occurred over the course of the experiment. A value of -40 indicates 40% of cells at the beginning of the experiment died by the end of the experiment. A value of -100 means all cells are dead at the end of the experiment.
# NCI-60 Human Tumor Cell Lines Screen was performed using the standard one-dose NCI protocol, which is described in more detail at https://dtp.cancer.gov/discovery_development/nci-60/default.htm.
# Compounds with GIPRCNT values below 10 were considered active. Activity score was based on GIPRCNT using the following formula: […]
# Score is 0 for GIPRCNT values of 100 or above, 50 for GIPRCNT values of 0, and 100 for GIPRCNT values of -100.
row,Compound,growth
1,COc1cc2nc(-c3ccc(C(F)(F)F)cc3)cc(OCCCNCC3CCCO3)c2cc1OC (stereo not given),-7.81% (active)
2,C#Cc1nc(C2=C(C)C(OC(=O)CCC(=O)O)CC2)cs1 (stereo not given),125% (inactive)
3,Cc1ccc(/C=C/c2nn3c(-c4ccco4)nnc3s2)cc1C,109% (inactive)
4,Nc1c(C(=O)c2ccc(Br)cc2)oc2nc(-c3cnccn3)cc(-c3cccs3)c12,111% (inactive)
5,COc1ccc(-c2nc3ccc(-c4nnc(SCC(=O)Nc5ccc(C(=O)/C=C/c6ccccc6)cc5)o4)cc3[nH]2)cc1OC,103% (inactive)
6,COc1ccc(C(=O)/C=C/c2ccc(Oc3nc(NCCO)nc(N4CCOCC4)n3)c(OC)c2)cc1,35% (inactive)
7,Cc1cccc2sc(/N=C(\N)C(Br)Br)nc12,-30.4% (active)
8,CC(C)(C)Nc1nc2c(OCCc3ccccc3)cccn2c1-c1ccc(O)cc1,14.8% (inactive)
9,CCCSc1nc(Nc2ccc(/C(C)=N\NC(N)=S)cc2)c(C#N)c(-c2ccc(OC)cc2)n1,87.7% (inactive)
10,O=C(N/N=C/c1ccc[nH]1)c1[nH]c2ccc(Br)cc2c1-c1ccccc1,6.16% (active)
11,CNC(=O)c1cc(-c2ccc(NC(=O)Nc3ccc(N4CCOCC4)c(C(F)(F)F)c3)cc2)nc2cccnc12,54.9% (inactive)
12,COc1cc(OC)c(C2C(Cl)C(=O)N2Nc2ncnc3ccccc23)cc1OC (stereo not given),112% (inactive)
13,COc1cccc(OC)c1-c1nnn(C)c1C(=S)N1CCN(c2ccc([N+](=O)[O-])cc2Cl)CC1,104% (inactive)
14,Nc1c(C(=O)Nc2ccc(C(F)(F)F)cc2)sc2nc(-c3cnccn3)cc(-c3cccs3)c12,95% (inactive)
15,C=CCSc1ccc2c(c1)C(N1CCNCC1)=Nc1ccccc1O2,44.2% [8.25 µM] (inactive)
16,Cc1cccc2sc(/N=C(\N)C(Cl)(Cl)Cl)nc12,105% (inactive)
17,N/C(=N\c1nc2c(Br)cccc2s1)C(Br)Br,-11.3% (active)
18,OC1CCN(CCCOc2c3ccccc3nc3c2oc2ccccc23)CC1,3.65% (active)
19,O=[N+]([O-])c1ccc(O)c2ncccc12,20% (inactive)
20,N#Cc1nc(-c2ccccc2)oc1S(=O)(=O)N1CCN(CCc2ccccn2)CC1,-5.82% (active)

row,Compound,growth
1,Cc1sc2nc(NCc3ccccc3Cl)[nH]c(=O)c2c1C,103% (inactive)
2,CCCCCCNC(=O)Oc1ccc(/C(=C(/C)c2ccccc2)c2ccc(OCCN3CCCCCC3)cc2)cc1,-13.3% (active)
3,OC1CCc2c(-c3ccc4ncnc(N5CCc6cc(F)c(Cl)cc65)c4c3)cncc21 (stereo not given),65.6% (inactive)
4,N[C@@H](Cc1cn(-c2ccnc3ccccc23)nn1)C(=O)O,102% (inactive)
5,COC(=O)c1ccc(NC(=S)N2CCc3ccc([N+](=O)[O-])cc3C2)cc1O,109% (inactive)
6,O=C(c1ccc(Cl)cc1)C1[C@H](c2ccc(Cl)cc2)[C@@H](c2ccccc2)NC12C(=O)Nc1ccc(Br)cc12 (stereo not given in full),0.232% (active)
7,Cc1nc(-c2cc3ccccc3oc2=O)ccc1C(=O)/C=C/c1ccccn1,2.1% (active)
8,Cc1cc2nc3c4cc(Cl)ccc4n(CC(=O)NCCN(C)C)c3nc2cc1C,-75.5% (active)
9,N#Cc1nc(-c2ccccc2)oc1N1CCC(CO)C1 (stereo not given),107% (inactive)
10,N#Cc1nc(-c2ccccc2)oc1S(=O)(=O)N1CCCCC1,2.86% (active)
11,CN1CCN(Cc2ccc(NC(=O)c3cncc(C#Cc4cnc5[nH]ncc5c4)c3)cc2C(F)(F)F)CC1,22.7% (inactive)
12,CC(C)(C)Nc1nc2c(OCCc3ccccc3)cccn2c1-c1ccccc1Cl,-47.3% (active)
13,C/C(=N/NC(N)=S)c1ccc(Nc2nc(SCC(C)C)nc(-c3ccc(F)cc3)c2C#N)cc1,15% (inactive)
14,N#Cc1c(-c2ccc(Cl)cc2)nc(SCc2ccc(F)cc2)nc1N1CCNCC1,-51.8% (active)
15,COc1ccc(NC2=C(Cl)C(=O)C(C)=C(C)C2=O)cc1OC,101% (inactive)
16,COc1ccc(NC(=O)c2sc3nc(-c4cnccn4)cc(-c4cccs4)c3c2N)cc1,20.8% (inactive)
17,COC(=O)C(Cc1ccccc1)NS(=O)(=O)/N=C1\NC(=O)NC1=C(Cl)Cl (stereo not given),127% (inactive)
18,CCN1C(=S)N(c2ccccc2)C2NC(=O)N(/N=C/C=C/c3ccccc3OC)C21 (stereo not given),98.8% (inactive)
19,Fc1ccc(-c2cc3nc(C(Cl)Cl)nc(-c4ccccc4)n3n2)cc1,-41.4% (active)
20,COc1cc(-c2ccc3ncnc(NC(C)c4ccccc4)c3c2)cnc1OC (stereo not given),65% (inactive)

# Reference: PubChem BioAssay (NCI)
